Test results as given in PubChem BioAssay.
Calls of active or inactive are those of the source. Rule as the data show it: active = nuclear beta-catenin stimulation mostly above about 4.2% (no sharp cut-off); inactive = mostly below about 10%.

Test: Wnt pathway potentiators raising nuclear beta-catenin – imaging, WNT3A-conditioned medium, mouse C2C12, NPC library, primary screen (AID 1117326); also: reference of the scale not given here
Details: at 10 µM, stronger effect = higher value

Nuclear beta-catenin stimulation, active:
CC(=O)Oc1ccc(C2(c3ccc(OC(C)=O)cc3)Oc3ccccc3NC2=O)cc1 54.6%, Cc1ccccc1C(=O)Nc1ccc(C(=O)N2CCCC(N(C)C)c3ccccc32)cc1 (centres undefined) 58.3%

Nuclear beta-catenin stimulation, inactive:
CC(O)CCCCn1c(=O)c2c(ncn2C)n(C)c1=O (centres undefined) -0.6%, O=C(O)C(Cc1cc(I)c(O)c(I)c1)c1ccccc1 (centres undefined) 1.5%, CCC(C(=O)O)c1ccc(N2Cc3ccccc3C2=O)cc1 (centres undefined) 0.8%, O=C(N/N=C/c1ccccc1O)c1ccncc1 32.2%, CC12CCC(C[N+](C)(CCC[N+](C)(C)C)C1)C2(C)C (centres undefined) -0.5%, CC1(C)OC[C@@H](COC(=O)CCc2ccc(OC[C@@H](O)CNCCNC(=O)N3CCOCC3)cc2)O1 0.8%, O=C(Nc1ncc([N+](=O)[O-])s1)c1cccs1 -2.8%, COc1cc(NS(=O)(=O)c2ccc(N)cc2)nc(C)n1 1.1%, Cc1ccc(S(=O)(=O)NC(=O)NC2CCCCC2)cc1 0.6%, C=CCOc1cc(Cl)ccc1C(=O)NCCN(CC)CC -0.4%, COc1cc(/C=C/C(=O)O[C@H]2CC[C@]34C[C@]35CC[C@]3(C)[C@@H]([C@H](C)CCC=C(C)C)CC[C@@]3(C)[C@@H]5CC[C@H]4C2(C)C)ccc1O -1.5%, C[C@@H](O)[C@H](N)C(=O)O 0.7%, CCOc1ccccc1O[C@H](c1ccccc1)[C@H]1CNCCO1 -0.4%, O=C(/C=C/c1ccccc1)OCc1ccccc1 1.3%, CN[C@H](CC(C)C)C(=O)N[C@H]1C(=O)N[C@@H](CC(N)=O)C(=O)N[C@H]2C(=O)N[C@H]3C(=O)N[C@H](C(=O)N[C@H](C(=O)O)c4cc(O)cc(O)c4-c4cc3ccc4O)[C@H](O)c3ccc(c(Cl)c3)Oc3cc2cc(c3O[C@@H]2OC(CO)[C@@H](O)[C@H](O)[C@@H]2O[C@H]2C[C@](C)(N)[C@H](O)[C@H](C)O2)Oc2ccc(cc2Cl)[C@H]1O (some centres undefined) -0.7%, O=C(OCC(O)CO)c1ccccc1Nc1ccnc2c(C(F)(F)F)cccc12 (centres undefined) 1%, CCN1CCCC1=O -0.1%, NC(=O)NC1N=C([O][Al])NC1=O (centres undefined) 0.7%, CC1CCCCN1CCCOC(=O)c1ccc(OC2CCCCC2)cc1 (centres undefined) 14.4%, NC[C@H]1O[C@H](O[C@H]2[C@@H](O)[C@@H](O[C@H]3O[C@H](CO)[C@@H](O)[C@H](N)[C@@H]3O)[C@H](N)C[C@@H]2N)[C@H](N)C[C@H]1O 0.2%, O=P(O)(O)C(Sc1ccc(Cl)cc1)P(=O)(O)O 1.7%, Cc1onc(-c2c(Cl)cccc2Cl)c1C(=O)Cl -0.1%, Cc1cccc(N(C)C(=S)Oc2ccc3c(c2)CCC3)c1 0%, CCCCCCCCCCCCCCCCCCO 0.4%, Oc1ccc(Cl)cc1Sc1cc(Cl)ccc1O 4.4%, CC1CN(c2cc3c(cc2F)c(=O)c(C(=O)O)cn3-c2ccc(F)cc2F)CCN1 (centres undefined) -0.4%, CCCCCCCCCCCCCCCC(=O)OC(C)C 0.6%, CC(=O)Nc1ccn(C2COC(COC(=O)c3ccccc3)O2)c(=O)n1 (centres undefined) 8.2%, CCc1cc(S(=O)(=O)O)c2cc(C(C)C)cccc1-2 -0.2%, CCCc1ncc(C(=O)O)s1 -1.1%, CN1C(CSCC(F)(F)F)Nc2cc(Cl)c(S(N)(=O)=O)cc2S1(=O)=O (centres undefined) -0.4%, CCCCCC[C@@H](CCC)C(=O)O -0.3%, Cn1c(=O)c2[nH]c(Br)nc2n(C)c1=O 0.6%, CN1CC(=O)NC1=N -0.7%, C=CCN1CCc2nc(N)sc2CC1 0.7%, CO/N=C(\C(=O)O)c1csc(NC(=O)CCl)n1 0.7%, Cc1cc(CC(=O)O)c(C)n1-c1ccc(Cl)cc1 -0.5%
